# Compound activity: PubChem, Broad Institute
# FGF22 binding-1 = binders of recombinant human FGF22 by thermal shift. Q9HCT0. 1.5% of 340,000 active. SYPRO orange fluorescence; percent of sucrose octasulfate shift, DMSO zero. AID 651658. activity (Tm shift, normalised), % at 9.99 µM;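 active means mean Tm shift, scaled 0 neutral to 100 positive control, at about 1.3% or above, every replicate too, limit read from the data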
# Target sequence (Q9HCT0 whole entry, looked up): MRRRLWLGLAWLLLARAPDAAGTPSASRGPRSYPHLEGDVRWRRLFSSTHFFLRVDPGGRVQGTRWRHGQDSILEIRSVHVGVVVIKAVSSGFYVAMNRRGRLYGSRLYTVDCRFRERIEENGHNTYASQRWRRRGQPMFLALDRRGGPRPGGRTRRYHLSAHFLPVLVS
# F508del corr = correctors of CFTR F508del function in bronchial epithelial cells; CFBE cells, YFP halide quenching; stimulated with forskolin plus potentiator P3; % fluorescence drop versus neutral controls; activity (quench increase), % at 7.58 µM; 0.36% of 350,000 active;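 active means mean added fluorescence quench of at least 8% versus neutral control, with both replicates also reaching 8%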;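 further: cells transiently co-express mutant CFTR-F508del with the halide-sensitive YFP; corrector assay measuring rescue of mutant channel to the surface after 24 h compound exposure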
# Vif inh = blocks HIV Vif function; HEK293T cells, Vif self-association by quenched fluorescence, imaging, 24 h; inhibition, % at 7.49 µM; 0.35% of 340,000 active; AID 602346; in the data active means inhibition above about 50%, passing the limit was not always enough
# FGF22 binding-2 = binders of human FGF22 by thermal shift; shares compounds with FGF22 binding-1; recombinant FGF22 thermal shift, SYPRO orange fluorescence; thermal shift activity, °C (ΔTm) at 38 µM; 2% of 1,000 active; AID 720646;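 active means fitted rise in melting shift crosses a set limit at or below the top valid dose tested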
# SYPRO no-protein = compound-only SYPRO artifact for FGF22 binders; 2% of 1,000 active; AID 743019; compound-only SYPRO orange thermal shift counter-screen, no protein; shares compounds with FGF22 binding-1; AC50, µM (doses to about 38 µM);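 active means rising signal whose fitted curve reaches the 0.54 level within the top valid dose, showing a melting point, actives reach about 13 µM in these data; inactive means the rest, including activity in the opposite direction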; further: value is where the raw curve crosses a fixed level and not half-maximal
# Starred values were filed as active, the others as inactive; i = inactive; ? = inconclusive; nt = no result shown; [ ] = another dose, or the depositor's remark. Sampled rows, rich in hits. Any-hit rate of the full collection: about 1.7%.
SMILES,FGF22 binding-1,F508del corr,Vif inh,SYPRO no-protein,others
CCCNC(=O)Nc1ccc2c(c1)C(=O)N(C)C[C@@H](OC)[C@H](C)CN(Cc1ccccc1)[C@@H](C)CO2,nt,2,nt,nt,
CC(=O)Nc1ccc(N2CCOCC2)c(Cl)c1,0,-1,1,nt,
CC(=O)N1[C@H](CO)[C@@H](c2ccccc2)C12CN(C(=O)Cc1ccccc1)C2,1.6*,0,nt,i,FGF22 binding-2=-0.025
NC(=O)Nc1ccc(C(=O)OCC(=O)Nc2sccc2C(N)=O)cc1,1.5*,-2,-4,i,FGF22 binding-2=0.045
O=C(CSCc1ccccc1)NCCCN1CCOCC1,44*,1,-3,nt,
COc1ccc(/C=C(/C#N)S(=O)(=O)c2ccc(C)cc2)cc1,nt,nt,9,nt,
CO[C@@H]1CN(C)C(=O)c2cc(NS(=O)(=O)c3ccccc3Cl)ccc2OC[C@H](C)NC[C@H]1C,0,-4,nt,nt,
CCC(C)[C@H](NC(=O)N1CCn2c1nc1ccccc12)C(=O)NCCc1ccccc1 (some centres not stated),14*,-1,3,i,FGF22 binding-2=0.016
CCOC(=O)N1CCc2c(sc(NC(=O)C3COc4ccccc4O3)c2C(N)=O)C1 (configuration not stated),29*,-1,-15,i,FGF22 binding-2=-0.11
CCc1ccc(N2CC(C(=O)OCC(=O)Nc3ccc(C#N)cc3)CC2=O)cc1 (configuration not stated),1.6*,-2,-2,i,FGF22 binding-2=0.06
Cc1cc(NC(=O)c2noc3c2CCc2ccccc2-3)no1,0,0,8,nt,
CCN(CC)S(=O)(=O)c1ccc(N/N=C(\C)c2ccc(OC)cc2O)nc1,1.4*,3,2,i,FGF22 binding-2=0.14
O=C(C[C@@H]1C[C@H]2c3cc(NC(=O)C4CCOCC4)ccc3O[C@H]2[C@H](CO)O1)NCc1ccccn1,-1,0,nt,nt,
COc1ccc(C2CC3(O)CC(C#N)(C(=O)N3)C2(C#N)C#N)cc1 (configuration not stated),0,3,-27,nt,
O=C(O)C[C@@H]1CC[C@@H](NC(=O)Nc2cc(F)ccc2F)[C@H](CO)O1,0,2,nt,nt,
COc1ccc(N2C(=O)[C@@H]3[C@H](C2=O)[C@H](C(C)=O)N2c4ccccc4C=C[C@@H]32)cc1,0,2,3,nt,
OCC1(CCOc2ccccc2)CCN(Cc2ccccc2OC(F)F)CC1,0,-1,16,nt,
CCCN(C)C[C@H]1Oc2cc(C#C[C@H](C)O)ccc2S(=O)(=O)N([C@@H](C)CO)C[C@H]1C,0,1,nt,nt,
COc1ccc(S(=O)(=O)N(NC2=NS(=O)(=O)c3ccccc32)C(=O)C(C)C)cc1,2.6*,0,3,i,FGF22 binding-2=-0.066
C[C@@H]1CN([C@@H](C)CO)C(=O)c2cc(C#CC3CCCCC3)cnc2O[C@H]1CN(C)Cc1cccnc1,0,2,nt,nt,
C=CCN(C(=O)c1csnn1)C(C(=O)NC1CCCCC1)c1ccc(Cl)cc1 (configuration not stated),1.5*,-1,-13,i,FGF22 binding-2=-0.074
O=C(C[C@H]1CC[C@H](NC(=O)C2CC2)[C@H](CO)O1)NCC1CC1,0,0,nt,nt,
COc1ccc(OC)c(C=Nc2ccccc2-c2nc3ccccc3[nH]2)c1,0,-1,-8,nt,
C[C@H]1CN([C@@H](C)CO)C(=O)c2cc(NC(=O)CCC(F)(F)F)ccc2O[C@H]1CN(C)Cc1ccc(Oc2ccccc2)cc1,0,-2,nt,nt,
Cc1cccc(NC(=O)CS(=O)(=O)c2cn(CC(=O)N3CCOCC3)c3ccccc23)c1,0,-1,6,nt,
SMILES,FGF22 binding-1,F508del corr,Vif inh,SYPRO no-protein,others
C[C@H]1CN([C@@H](C)CO)C(=O)c2cc(NS(=O)(=O)c3cccs3)ccc2O[C@@H]1CN(C)Cc1ccc2c(c1)OCO2,0,-4,nt,nt,
N#C/C(=C\c1ccc(Cl)cc1)c1nc(-c2ccco2)cs1,0,nt,2,nt,
CCOc1c2ccc(C(=O)NCc3ccco3)cc2nn1CCOC,0,3,-5,nt,
COCC(=O)N(C)C[C@@H]1Oc2cc(-c3ccc(C#N)cc3)ccc2S(=O)(=O)N([C@H](C)CO)C[C@H]1C,0,0,nt,nt,
O=C(CCc1ccc(S(=O)(=O)N2CCOCC2)cc1)Nc1ccccc1F,1.5*,0,?,i,FGF22 binding-2=0.14
Cc1cc(C)n2cc(CSc3nnnn3C)nc2n1,nt,nt,4,nt,
Cc1ccc(NC(=O)Cn2c([N+](=O)[O-])cnc2C)cc1,0,-2,-7,nt,
COc1ccc(NC(=O)N(C)C[C@H]2Oc3ncc(C#C[C@@H](C)O)cc3C(=O)N([C@H](C)CO)C[C@@H]2C)cc1,0,1,nt,nt,
CCc1ccc(N2CC(C(=O)OCC(=O)Nc3ccccc3C)CC2=O)cc1 (configuration not stated),0,-1,-5,nt,
C[C@H]1CN([C@@H](C)CO)S(=O)(=O)c2ccc(-c3ccncc3)cc2O[C@H]1CN(C)C(=O)Nc1ccc(C(F)(F)F)cc1,2.0*,6,nt,i,FGF22 binding-2=0.048
CN(CC(=O)Nc1ccccc1Oc1ccccc1)Cc1ccccc1F,nt,nt,-6,nt,
COc1cc(C2c3cc4c(cc3C(O)C3COCC23)OCO4)cc(OC)c1OC (configuration not stated),0,-1,-3,nt,
CS(=O)(=O)N1[C@@H]2c3cccc(=O)n3C[C@H]1[C@H](CO)[C@H]2C(=O)NCc1ccccc1,0,nt,nt,nt,
C[C@H](CO)N1C[C@H](C)[C@H](CN(C)S(=O)(=O)c2ccc(F)cc2)Oc2ccc(NC(=O)c3ccncc3)cc2C1=O,1.9*,2,nt,i,FGF22 binding-2=0.048
O=C(c1ccncc1)N1CC(=O)N2[C@H](C1)[C@@H](c1ccc(-c3ccccc3F)cc1)[C@@H]2CO,nt,-2,nt,nt,
O=C(COc1ccccc1)N(Cc1ccco1)c1ccc(O)cc1,nt,nt,22,nt,
CN(C)C(=O)c1ccc(-c2ccc([C@@H]3[C@@H](C#N)N(C(=O)C4CC4)[C@H]3CO)cc2)cc1,0,-1,nt,nt,
CCN1C(=O)c2cccc3c(S(=O)(=O)Nc4ccncc4)ccc1c23,nt,nt,-10,nt,
CCN(C(=O)CSc1nnc(-c2c[nH]c3ccccc23)o1)C1CCS(=O)(=O)C1 (configuration not stated),43*,-3,-16,nt,
N#Cc1c(-c2ccccc2)nc(-c2ccccc2)[nH]c1=O,nt,nt,-11,nt,
CC(C)(C)C(=O)c1sc2nc(-c3cccs3)cc(C(F)(F)F)c2c1N,nt,nt,27,nt,
O=C(O)c1cc2cccc(S(=O)(=O)N3CCCCC3)c2cc1O,1.7*,2,20,i,FGF22 binding-2=0.087
COc1cccc(-c2cnc3c(c2)C(=O)N([C@H](C)CO)C[C@H](C)[C@H](CN(C)S(=O)(=O)c2ccccc2)O3)c1,nt,0,nt,nt,
CCNC(=O)C[C@H]1CC[C@H]2[C@H](COc3ccc(NS(=O)(=O)c4ccccc4C)cc3C(=O)N2C)O1,0,2,nt,nt,
